# Experimental data reported in PubChem BioAssay AID1508600 (Functional Genomics Laboratory (NCATS/FGL), 2020).
# Among all 53,000 sequences or so, about 3,700 (7%) were called active. Only a selection was taken, and actives are over-represented in it overall. Unmarked numbers belong to inactive results.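 The calls were made as follows: active = gene knockdowns whose robust z-score for IL-1 alpha signal is at least 2 or at most -2, so actives lie on both sides; inactive = the rest.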
# Test: Components of the Cytosolic LPS Sensing Pathway: Gene Identification via Genome-wide siRNA Screen;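 also: robust z of the log signal after scaling to non-targeting control siRNA wells of the plate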
# Conditions: RAW264.7 macrophages, IL-1a HTRF, actives lie on both sides, screened at 100 nM (by protocol), cells primed 5 h with Pam3CSK4 first
# How it was run: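 Using IL-1a HTRF as read-out, the screen measured release from RAW264.7 cells after 48h siRNA knockdown (100 nM), 5 h Pam3CSK4 priming and 24 h cytosolic LipidA. Values were expressed relative to negative-control wells as robust z-scores.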
row,Sequence,z-score
1,GCUAUUUAUCACCAAGACATT against Plpp6,-1.64
2,GGAACCUUCUCCAAAGCAATT against Rpgrip1,-2.45 (active)
3,GGACUUUCUAAGGGUAAAATT against Luzp1,-0.0646
4,CCAGCUCUCGAUUCCAUCATT against Fem1a,0.615
5,GGAUGUAACUGAAAGAGAATT against Fam133b,-1.11
6,GGCCUCCUAUAGACGGGAUTT against Vdac3,2.49 (active)
7,GGAUUGUCCUUGAUGGCUGTT against Plek2,-0.116
8,CGUUCAGUGUCUGCAGGUUTT against Mrps12,-0.0575
9,GGGCUUCAAACCCACAGAATT against Nova2,-1.19
10,GGCCCACAGUUUGUGACUGTT against Larp7,-1.1
11,GGUUCUUUCGACUUCCUGCTT against Ccbe1,-0.166
12,GGUCAUUUGUUUUCAGGGATT against Tfdp2,3.07 (active)
13,GGUGUUUAAUAAUGUUGUCTT against Olfr976,-0.27
14,GGUGGAAAGUGCAUAGACATT against Notch3,0.789
15,GGAGAAGAAAACAUCAAGUTT against Hrh3,2.52 (active)
16,GGGAAUUUCAGGCUAUAUUTT against Taf2,1.13
17,GGAAAUCUAUUUCAUUGACTT against Zcchc10,0.956
18,CCCACAUUGCUUACCUUUCTT against Zfp523,-0.762
19,GGAAGUGGAAAAACUGGUGTT against Ddx1,-1.21
20,GGUGUUGUUUCGAAUUAUUTT against Xrn1,0.44
21,GGCUGAUGCAGACAGUUUCTT against Brap,-0.655
22,GGCAAAGUAUAAAGAAGUATT against Gkap1,2.23 (active)
23,CCAUUAUUGGCCCAUGCUCTT against Babam1,-2.75 (active)
24,CCAGAUGUUACGAAUGAAATT against Tmem209,-1.65
25,GCAUAAGGAUAUAGCAUUATT against Ctla4,-0.72
26,GGCCUGUAUUCUGCUCUGUTT against Olfr341,0.0576
27,GCACAGCGGUAAACAAAAUTT against Ywhaz,-0.00575

row,Sequence,z-score
1,GGAAACAUAACCUUCAAUGTT against Wdr3,1.13
2,GGUUUUUGUGGCUGAUCUUTT against Zfp711,-0.545
3,GCUUGAAUAUGAGAACGAATT against Deup1,-0.451
4,GGGUGUGCAUUUGUACUACTT against Smad9,1.21
5,CCUUUUUUUGGUAACUCGUTT against Sox11,-0.0308
6,GGAAUUCAUCUGUGGUCUCTT against Trim50,-0.559
7,GCUAGAUUUGAUGGUUCAGTT against Cacng5,-1.62
8,GGAGCAGUGCAUUGAGACCTT against Adcy6,2.34 (active)
9,CGUAAAUAUGCCCGUAGUUTT against Bpifa1,0.31
10,GCACUUUGUAUGUCUAUCUTT against Tnfaip1,2.28 (active)
11,GCACUAAAUCCUUUGAUAUTT against Olfr307,1.08
12,GGAGGAUAUUGGAACUGCCTT against Lrrc26,0.312
13,GGAUACAAAUCCAGAUUCUTT against Pex26,-0.982
14,GCAGGCAUCAUCACGACAUTT against Gprc5c,0.402
15,CGUGUCAUACAGGUGUGGUTT against Lhx8,2.11 (active)
16,CCGGUAUUACAACAAGUACTT against Atp5j2,1.01
17,GAAGACUUCGUCCUAACAGTT against Ctsg,-0.195
18,GGAAGUAGGCAGCAUCAUCTT against Pcbp1,1.13
19,GGUGUUUGUGAAGGAGCAGTT against Fam117a,2.98 (active)
20,GAUGAUCUUUUGGAUGAACTT against Spem2,-0.51
21,GGACAGAUUCGACAAAGAGTT against Olfr1535,-0.193
22,GGUCUGGUCAUCUCAGUUUTT against Tmem159,3.53 (active)
23,GGCCAGAAAGGCAGCAAAGTT against Msgn1,-1.03
24,GGUCUUCAGCCCAAGAAAUTT against Dsg2,0.127
25,GCCUCUGAUGUAAACAGGATT against Nr2c2ap,0.883
26,GGACAAAGUAUUUGUGACCTT against Cd3d,0.00913
27,CCACACUUCCCUUAUUUAATT against Arpc5,1.35
